Among the data in PubChem BioAssay AID2629 (Broad Institute, 2010) are inhibition values, retold here.

In all, about 320,000 compounds went through this assay and about 1,900 (0.59%) were called active. For the sample, actives were picked, then their nearest neighbours and some compounds at random. Unmarked numbers belong to inactive results. No stated cut-off is given here; in the data, active means inhibition mostly above about 10% (no sharp cut-off); inactive means mostly below about 6.7%.

In the assay the target is Protein LANA1 (Human herpesvirus 8 type P (isolate GK18)) (UniProt Q9QR71). In words: blockers of LANA interaction with H2A/H2B – biochemical, FP readout, HTS, primary screen (AID 2629). Particulars: cell-free LANA-H2A/H2B peptide, fluorescence polarization, active compounds read high, concentration not given here. In general terms: Polarisation of emitted light reports the rotation of a fluorescent probe.
Sequence of Protein LANA1 (Human herpesvirus 8 type P (isolate GK18)) (Q9QR71 whole entry, looked up): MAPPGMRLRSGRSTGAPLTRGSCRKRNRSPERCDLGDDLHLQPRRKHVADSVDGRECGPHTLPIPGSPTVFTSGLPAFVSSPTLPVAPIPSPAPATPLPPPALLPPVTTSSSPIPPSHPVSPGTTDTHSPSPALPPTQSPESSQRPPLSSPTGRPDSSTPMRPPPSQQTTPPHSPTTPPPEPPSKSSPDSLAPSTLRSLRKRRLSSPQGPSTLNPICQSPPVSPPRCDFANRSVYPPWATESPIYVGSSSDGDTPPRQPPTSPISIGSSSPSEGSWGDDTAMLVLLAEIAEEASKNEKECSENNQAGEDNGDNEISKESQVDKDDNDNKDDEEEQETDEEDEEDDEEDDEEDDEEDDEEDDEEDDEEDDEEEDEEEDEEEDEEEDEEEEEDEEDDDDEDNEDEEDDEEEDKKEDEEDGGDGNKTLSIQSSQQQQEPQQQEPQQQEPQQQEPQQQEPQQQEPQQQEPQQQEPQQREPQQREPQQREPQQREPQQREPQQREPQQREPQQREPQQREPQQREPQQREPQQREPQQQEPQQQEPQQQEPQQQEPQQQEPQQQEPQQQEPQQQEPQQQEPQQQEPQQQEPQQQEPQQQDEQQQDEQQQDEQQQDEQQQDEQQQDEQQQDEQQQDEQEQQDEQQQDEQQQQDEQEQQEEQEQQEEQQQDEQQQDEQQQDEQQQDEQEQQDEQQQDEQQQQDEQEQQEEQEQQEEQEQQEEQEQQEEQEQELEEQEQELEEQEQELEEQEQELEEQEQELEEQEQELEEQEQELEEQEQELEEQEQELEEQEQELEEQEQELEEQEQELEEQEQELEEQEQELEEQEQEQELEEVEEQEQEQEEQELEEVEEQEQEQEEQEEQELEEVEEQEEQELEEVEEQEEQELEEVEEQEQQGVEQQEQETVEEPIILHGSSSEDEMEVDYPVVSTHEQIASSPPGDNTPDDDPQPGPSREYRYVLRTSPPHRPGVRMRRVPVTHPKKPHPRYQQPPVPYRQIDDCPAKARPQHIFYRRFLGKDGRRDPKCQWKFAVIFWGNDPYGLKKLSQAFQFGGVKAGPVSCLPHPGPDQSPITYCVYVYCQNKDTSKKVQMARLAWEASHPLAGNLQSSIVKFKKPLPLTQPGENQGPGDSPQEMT
Usually inhibition stands for the relative decrease from the control value, in per cent. As for `O=C(CCc1ccccc1)NNC(=O)COc1ccc(Cl)cc1`, the inhibition was 77.8% (active).
With `CC(C)C(=O)Nc1ccc2c(c1)oc1ccccc12` the figure was 0.3%; with `CS(=O)(=O)N1CCN(CC(=O)NC2CCCC2)CC1`, 3.66%; with `CC1Cc2ccccc2N1C(=O)CSc1nnc(C2CC2)n1C` (stereo not given), 5.57%.
`Cc1cc(C)cc(Oc2nc3c(C)cccn3c(=O)c2/C=C(\C#N)C(=O)NC2CCS(=O)(=O)C2)c1` (stereo not given): the inhibition is 18.8% (active).
Regarding `COc1ccc(OC)c(NC(=O)CSc2nc(N)c(-c3ccccc3)c(=O)[nH]2)c1`, the inhibition is 4.91%.
With `CCOc1ccc(CCNC(=O)COC(=O)C2CCN(c3ccc(C(F)(F)F)cn3)CC2)cc1OCC` the figure was 2.54%; with `CC(=O)c1sc(N/N=C/c2ccc(C(C)C)cc2)nc1C`, 2.17%; with `FC(F)(F)c1nnc2c3ccccc3c(Cl)nn12`, 8.62%.
On to `O=C1C=C(c2ccnc3cc(Cl)ccc23)C[C@@H](c2ccc3c(c2)OCO3)C1`, for which the inhibition is 0.0706%.
With `Cn1c(SCC(=O)OC2CCCCC2)nnc1-c1ccc(S(=O)(=O)N2CCCC2)cc1` the figure was 5.59%; with `O=C(CN1CCN(c2ccccc2O)CC1)NC(=O)NCc1ccccc1`, 2.65%; with `CCOC(=O)c1[nH]c2ccc(OC)cc2c1NC(=O)N1CCOCC1`, -1.57%.
On to `O=C(O)Cc1ccc(NCc2ccccc2Cl)cc1`, for which the inhibition is 4.61%.
As to `COc1ccc([N+](=O)[O-])cc1NC(=O)C(C)OC(=O)C1c2ccccc2Oc2ccccc21` (stereo not given), the inhibition is 4.81%.
With `Cc1ccc(NC(=O)c2sc3nc(N)c(C#N)cc3c2N)cc1` the figure was 14.6% (active); with `O=C(Nc1ccccc1F)c1ccc2c(c1)OCO2`, -1.38%; with `CCOc1c2ccc(C(=O)NCc3ccc(OC(F)(F)F)cc3)cc2nn1C`, -0.924%.
With `Cc1ccc(NC(=O)C(C)Sc2nnc(C3CC3)n2C2CC2)cc1S(=O)(=O)N1CCOCC1` (stereo not given) the figure was -1.97%; with `COc1ccccc1CNC(=O)C1CCCN(S(=O)(=O)c2cccc3cccnc23)C1` (stereo not given), 138% (active); with `CSCC[C@H](NC(=O)N1CCn2c1nc1ccccc12)C(=O)NC1CCCCC1`, -4.45%.
With `Nc1ncc(CN2CCCC(C(=O)Nc3ccc(-c4ccco4)cc3)C2)cn1` (stereo not given), the inhibition was 3.49%.
For the compound `CN(Cc1ccc(CNC[C@H]2O[C@@H](n3cnc4c(N)ncnc43)[C@H](O)[C@@H]2O)o1)S(C)(=O)=O`, the inhibition was 1.32%.
On to `Cc1cc(NC(=O)COC(=O)COc2ccc(Cl)cc2C)c([N+](=O)[O-])cc1C`, for which the inhibition is 18.3% (active).
With `Cc1ccc(CCN2CC(C(=O)NCCc3ccccc3)CC2=O)cc1` (stereo not given) the figure was 18.8%; with `Cc1ccc(S(=O)(=O)N2CCN(C(=O)c3ccccc3-c3nc4ccccc4s3)CC2)c(C)c1`, 5.83%; with `COc1ccc(CCNC(=O)C2CCCN(Cc3nc(-c4cccc(Cl)c4)oc3C)C2)cc1OC` (stereo not given), 2.76%.
With `CC1(C(=O)O)CCC(C(=O)Nc2ccc(Cl)c(Cl)c2)C1(C)C` (stereo not given) the figure was -7.06%; with `O=C(NNC(=O)c1cnccc1C(F)(F)F)c1ccc(Cl)cc1`, 1.78%; with `CCC1=Nc2cc(C(=O)NCCCN3CCOCC3)ccc2Sc2ccc(Br)cc21`, 3.58%.
With `O=C(Nc1c(C(=O)N2CCCCC2)cnn1-c1ccccc1)c1ccco1` the figure was 0.114%.
On to `COc1ccc(C2C=C(c3ccc(Br)cc3)Nc3nc(NS(C)(=O)=O)nn32)cc1` (stereo not given), for which the inhibition is 31.6% (active).
With `O=S(=O)(NC1CCCCC1N1CCC(O)CC1)c1ccc(Cl)cc1` (stereo not given) the figure was -2.17%; with `CCCCN(C(=O)c1ccc(S(=O)(=O)N2CCOCC2)cc1)C1CCS(=O)(=O)C1` (stereo not given), 3.61%.
For the compound `Cc1ccc2c(c1)-c1c(ssc1=S)C(C)(C)N2C(=O)CN1C(=O)c2ccccc2C1=O`, the inhibition was -1.1%.
For the compound `Cc1noc(C)c1S(=O)(=O)N(C)C[C@H]1Oc2ccc(NC(=O)C3CC3)cc2C(=O)N([C@H](C)CO)C[C@@H]1C`, the inhibition was 3.05%.
With `Cc1ccc(C(=O)CCC(=O)N(C)CC(=O)Nc2c(Cl)cccc2Cl)cc1` the figure was 4.61%; with `CCN(CCn1cccn1)Cc1nc(-c2ccc(C(=O)OC)cc2)no1`, 0.645%.
In the case of `O=C(C1CCN(S(=O)(=O)Cc2ccccc2)CC1)N1CCCc2ccccc21` it was 1.2%.
Consider `O=C(c1ccc2c(c1)OCO2)N1CCOCC1`, for which the inhibition is -0.497%.
In the case of `Cc1cc(Nc2cc(N3CCN(C)CC3)nc(Sc3ccc(NC(=O)C4CC4)cc3)n2)n[nH]1`, the inhibition was 1.71%.
As to `FC(F)(F)c1cnc(Oc2ccccc2-c2nnc(-c3ccc(Cl)cc3)o2)c(Cl)c1`, the inhibition was 0.331%.
As for `Cc1nc(NC(CC(C)C)C(=O)O)c2nc(C)oc2n1` (stereo not given), the inhibition was 11.3% (active).
Turning to `O=C(CSC1=Nc2ccccc2C2=NC(CC(=O)NCc3ccco3)C(=O)N12)NCc1ccco1` (stereo not given), the inhibition was -2.02%.
In the case of `O=C(/C=C/Nc1ccccc1)c1cnc(-c2ccccc2)s1` it was 0.792%.
With `O=C(Nc1cccc(-c2cscn2)c1)C1CCN(Cc2ccsc2)CC1` the figure was 4.95%; with `O=C(/C=C/c1ccc([N+](=O)[O-])cc1)NCCSCc1ccco1`, 5.42%.
In the case of `O=C(CSc1nnc(-c2ccccc2O)o1)NC1CCCCC1`, the inhibition is 3.2%.
`CC[N+](C)(CC)CCC[n+]1c(-c2ccccc2)c2cc(N)ccc2c2ccc(N)cc21`: the inhibition is 37% (active).
Regarding `Cc1ccc(C(=O)COC(=O)c2cccc(N3C(=O)c4c(C)nc5ccccc5c4C3=O)c2)cc1C`, the inhibition is 14.6% (active).
In the case of `COc1cc(N2C(=O)c3ccccc3C2=O)c(Cl)cc1C(=O)OCC(=O)N1CCOCC1` it was 2.7%; in that of `O=C(COc1nc2ccccc2nc1N1CCOCC1)NCC(F)(F)F`, 0.0185%; in that of `CC(C)COC(=O)n1c(=O)oc2ccc(S(=O)(=O)N3CCCCC3)cc21`, 2.24%.
Turning to `CN(c1ccccc1)S(=O)(=O)c1ccc(Cl)c(C(=O)OCC(=O)NCc2ccco2)c1`, the inhibition was -3.84%.
With `Cc1occc1-c1nnc(SCC(=O)NC2CCCCC2)o1` the figure was 14.3% (active).
Take `CCCC1C(c2ccccc2)C(C#N)(C#N)C2(C#N)CC1(N)NC2=O` (stereo not given): the inhibition was 182% (active).
With `c1ccc(CN=C2Nc3ccccc3CS2)nc1` the figure was -3.85%; with `CSCCC(NS(=O)(=O)c1ccc(C)cc1)C(=O)NCCc1c[nH]c2ccccc12` (stereo not given), -5.03%; with `O=C(NC1CCCCC1)C1CC(=O)N(CCc2ccccc2)C1` (stereo not given), -0.144%.
In the case of `Cc1ccc(S(=O)(=O)N(CC(O)CN2CCCCC2)c2cccc([N+](=O)[O-])c2)cc1` (stereo not given) it was 7.02%; in that of `CN(CC(=O)Nc1c(Cl)cccc1Cl)C(=O)c1ccncc1`, 111% (active); in that of `CCn1c(=O)c2ccccc2n(CC(=O)N2CCCc3ccccc32)c1=O`, 0.719%.
Regarding `COc1ccc(C)cc1Nc1nc(-c2c(C)[nH]c3ccccc23)cs1`, the inhibition was 39.5% (active).
In the case of `CN(c1ccccc1)S(=O)(=O)c1ccc(Cl)c(C(=O)OCC(N)=O)c1` it was -3.79%; in that of `CCc1nnc(NC(=O)[C@@H](NC(=O)c2cccc(C)c2)C(C)C)s1`, 1.78%; in that of `COc1ccc(NC(=O)CCCN2C(=O)C(c3ccccc3)Oc3cccnc32)cc1` (stereo not given), 12.5% (active).
In the case of `CC(C)C(=O)Nc1ccc2c3c(cccc13)CC2`, the inhibition was 22.9% (active).
For `CC(C)Oc1ccc(C(=O)NC(C)(C)CO)cc1`, the inhibition was 2.55%.
With `Cc1ccc(S(=O)(=O)N2CCC(Oc3ccc(-n4cnnn4)cc3)CC2)cc1` the figure was -4.09%.
With `CCn1c(SCC(=O)NNC(=O)c2ccc(OC)cc2)nnc1C(C)C` the figure was -0.104%; with `CN(C)C(=O)c1nc2ccc(Cl)cn2c1CNCc1cccc(OC(F)(F)F)c1`, 1.63%.
With `c1ccc2cc(CCCc3cc4ccccc4cn3)ncc2c1` the figure was 2.17%; with `C=C(C)CNC(=S)/N=c1\scc(C)n1CC`, 3.02%.
For `COC(=O)[C@@H](Cc1ccccc1)NC(=O)NCCc1ccccc1`, the inhibition is -0.105%.
With `CCc1c(C)nc2ncnn2c1N1CCC(C(=O)NCc2ccc3c(c2)OCO3)CC1` the figure was 0.84%.
With `CSc1nnc(-c2ccc(C(F)(F)F)cn2)o1` the figure was 12.3% (active).
With `Cc1nnc(SC(C(=O)c2ccccc2)c2ccccc2)[nH]c1=O` (stereo not given) the figure was -2.85%; with `O=C(NCC1CCCO1)C1CCN(C2CCN(C(=O)C3CCCCC3)CC2)CC1` (stereo not given), 0.649%.
Take `Cc1ccccc1CN1C(=O)c2ccccc2Sc2ccc(C(=O)NCCCN3CCOCC3)cc21`: the inhibition was 19.6% (active).
With `Cc1noc(C)c1COc1ccccc1C(=O)N(C)CC(=O)Nc1cccc(F)c1` the figure was 0.0499%; with `CCCn1nc2cc(C(=O)NCc3ccccc3)ccc2c1OCC`, 3.43%; with `CCC(C)[C@H](NC(=O)N1c2ccccc2NC(=O)[C@@H]1C(C)C)C(=O)N[C@@H](Cc1ccccc1)C(=O)O` (stereo not given in full), 0.386%.
In the case of `COc1ccc(C(=O)NC2CC2)cc1OC1CCN(C/C=C/c2ccccc2)CC1` it was 5.63%; in that of `O=C(CCc1nc2ccccc2c(=O)[nH]1)OCC(=O)c1cccc(Cl)c1`, -2.71%; in that of `O=C(/C=C/Nc1ccc(S(=O)(=O)Nc2cnc3ccccc3n2)cc1)c1cccnc1`, 5.47%.
On to `Cc1ccc2cccc(OCCCOc3ccccc3CO)c2n1`, for which the inhibition was -1.05%.
In the case of `COc1ccc([C@H]2[C@H](C(C)=O)N3N=Cc4ccccc4C3C23C(=O)OC(C)(C)OC3=O)cc1` (stereo not given in full), the inhibition was 0.0257%.
In the case of `Cc1cccc(N2CC(C)Cn3c2nc2c3c(=O)n(CC(=O)OCc3ccccc3)c(=O)n2C)c1` (stereo not given), the inhibition is 0.536%.
In the case of `Cc1cccn2c(=O)c(/C=C(\C#N)S(=O)(=O)c3ccc(Cl)cc3)c(N3CCC(C(N)=O)CC3)nc12` it was -0.0722%; in that of `COc1ccc(C(=O)Nc2c(N)nc(SCC(=O)Nc3ccc(C(C)=O)cc3)[nH]c2=O)cc1`, 2.95%.
